# Key:
# Assay in all cases: DAPPL (digital affinity profiling via proximity ligation, sequencing); 10 mM Tris-HCl pH 7.5, 50 mM NaCl, 1 mM DTT, 4% glycerol, room temperature, 30 min; GST-TFs on glutathione beads, 16-mer random dsDNA library, 0.1% formaldehyde crosslink after washing; high values mean tight binding
# Settings in all cases: protein: recombinant; tags: N-terminal GST; dsDNA, one strand shown
# ETV1 = ETV1 (Homo sapiens, UniProt P50549 1-477)
# Summary of the method: (§1)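 Human transcription factors carrying a GST fusion were produced in yeast, bound to glutathione beads, tagged with DNA barcodes and pooled together with a tag-only sample. Each pool was held with 200 nmole of a random double-stranded 16-mer DNA library in Tris/NaCl/DTT/glycerol buffer for 30 min at room temperature, then washed, crosslinked in 0.1% formaldehyde, proximity-ligated with BsaI/T4 ligase (1 h, 37 °C), PCR-amplified and sequenced on an Illumina NextSeq500. Binding signal is the read frequency of each hexamer for a given factor divided by its frequency in the tag-only sample.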
# ERF = biological target: T1, ERF (Homo sapiens, UniProt P50548 1-548)
# T1 sequence: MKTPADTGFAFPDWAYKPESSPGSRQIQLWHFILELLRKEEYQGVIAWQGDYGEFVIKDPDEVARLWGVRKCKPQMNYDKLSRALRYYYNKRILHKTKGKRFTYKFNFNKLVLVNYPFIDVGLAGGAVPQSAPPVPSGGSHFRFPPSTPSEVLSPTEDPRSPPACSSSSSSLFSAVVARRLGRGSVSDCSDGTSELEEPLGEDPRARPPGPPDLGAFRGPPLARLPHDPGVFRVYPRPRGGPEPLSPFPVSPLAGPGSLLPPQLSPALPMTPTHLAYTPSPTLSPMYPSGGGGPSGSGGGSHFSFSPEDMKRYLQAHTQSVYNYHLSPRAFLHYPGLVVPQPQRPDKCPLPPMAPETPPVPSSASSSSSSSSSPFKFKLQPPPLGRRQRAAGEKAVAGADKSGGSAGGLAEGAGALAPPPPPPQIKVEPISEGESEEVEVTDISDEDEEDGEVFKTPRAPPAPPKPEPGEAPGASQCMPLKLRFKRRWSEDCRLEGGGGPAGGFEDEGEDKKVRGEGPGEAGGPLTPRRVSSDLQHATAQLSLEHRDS
# Summary of the method: as §1
# ETV3L = biological target: T2, ETV3L (Homo sapiens, UniProt Q6ZN32 1-361)
# T2 sequence: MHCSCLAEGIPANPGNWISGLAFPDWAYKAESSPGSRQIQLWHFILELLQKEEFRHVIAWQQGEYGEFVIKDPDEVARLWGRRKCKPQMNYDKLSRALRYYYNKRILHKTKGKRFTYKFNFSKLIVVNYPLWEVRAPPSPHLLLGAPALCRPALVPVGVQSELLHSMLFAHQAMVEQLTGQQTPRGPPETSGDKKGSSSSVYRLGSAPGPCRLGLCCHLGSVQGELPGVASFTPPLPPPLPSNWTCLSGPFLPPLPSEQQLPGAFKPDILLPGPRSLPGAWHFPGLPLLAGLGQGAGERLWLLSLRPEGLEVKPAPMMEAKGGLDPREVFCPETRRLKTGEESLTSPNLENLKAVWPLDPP
# Summary of the method: as §1
# ETS2 = biological target: T3, ETS2 (Homo sapiens, UniProt P15036 1-469)
# T3 sequence: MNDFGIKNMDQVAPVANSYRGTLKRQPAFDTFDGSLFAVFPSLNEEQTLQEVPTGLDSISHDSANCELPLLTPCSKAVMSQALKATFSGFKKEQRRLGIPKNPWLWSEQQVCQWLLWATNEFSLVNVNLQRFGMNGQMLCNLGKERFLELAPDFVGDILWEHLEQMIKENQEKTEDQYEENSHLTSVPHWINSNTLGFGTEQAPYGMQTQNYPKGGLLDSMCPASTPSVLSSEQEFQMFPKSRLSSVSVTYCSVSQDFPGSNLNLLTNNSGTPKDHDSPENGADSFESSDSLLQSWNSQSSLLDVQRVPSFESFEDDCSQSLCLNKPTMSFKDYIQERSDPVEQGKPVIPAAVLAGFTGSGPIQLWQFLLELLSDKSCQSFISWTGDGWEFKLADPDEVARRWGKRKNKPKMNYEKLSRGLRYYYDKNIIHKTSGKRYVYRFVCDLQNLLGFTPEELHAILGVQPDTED
# Summary of the method: as §1
# SPDEF = biological target: T4, SPDEF (Homo sapiens, UniProt O95238 1-335)
# T4 sequence: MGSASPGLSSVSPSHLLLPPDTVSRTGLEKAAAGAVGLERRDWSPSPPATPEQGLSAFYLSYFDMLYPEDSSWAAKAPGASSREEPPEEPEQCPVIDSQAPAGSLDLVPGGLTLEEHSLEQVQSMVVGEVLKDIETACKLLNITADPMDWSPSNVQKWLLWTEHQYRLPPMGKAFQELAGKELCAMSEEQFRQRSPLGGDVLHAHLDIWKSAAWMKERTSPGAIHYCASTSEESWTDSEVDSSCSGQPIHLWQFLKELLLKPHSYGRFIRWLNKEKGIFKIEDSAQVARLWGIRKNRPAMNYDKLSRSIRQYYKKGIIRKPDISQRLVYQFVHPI
# Summary of the method: as §1
# ETV7 = biological target: T5, ETV7 (Homo sapiens, UniProt Q9Y603 1-341)
# T5 sequence: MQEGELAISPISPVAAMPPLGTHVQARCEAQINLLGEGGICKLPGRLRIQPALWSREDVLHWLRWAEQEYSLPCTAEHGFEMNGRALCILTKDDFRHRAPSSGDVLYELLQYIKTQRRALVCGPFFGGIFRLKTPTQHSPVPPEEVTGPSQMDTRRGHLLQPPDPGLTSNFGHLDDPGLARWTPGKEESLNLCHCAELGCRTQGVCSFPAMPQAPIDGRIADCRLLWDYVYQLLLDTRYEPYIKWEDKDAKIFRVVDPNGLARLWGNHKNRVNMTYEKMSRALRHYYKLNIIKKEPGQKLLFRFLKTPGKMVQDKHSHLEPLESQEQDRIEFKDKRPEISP
# Summary of the method: as §1
# ELF5 = biological target: T6, ELF5 (Homo sapiens, UniProt Q9UKW6-2 1-255)
# T6 sequence: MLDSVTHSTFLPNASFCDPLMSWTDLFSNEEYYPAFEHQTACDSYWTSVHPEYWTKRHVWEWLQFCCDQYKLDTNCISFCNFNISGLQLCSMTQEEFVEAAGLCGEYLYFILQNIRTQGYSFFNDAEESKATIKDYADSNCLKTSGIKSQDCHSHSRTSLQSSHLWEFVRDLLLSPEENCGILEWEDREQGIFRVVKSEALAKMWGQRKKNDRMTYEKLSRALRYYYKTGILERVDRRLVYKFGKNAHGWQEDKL
# Summary of the method: as §1
# ETV3 = biological target: T7, ETV3 (Homo sapiens, UniProt P41162-2 1-143)
# T7 sequence: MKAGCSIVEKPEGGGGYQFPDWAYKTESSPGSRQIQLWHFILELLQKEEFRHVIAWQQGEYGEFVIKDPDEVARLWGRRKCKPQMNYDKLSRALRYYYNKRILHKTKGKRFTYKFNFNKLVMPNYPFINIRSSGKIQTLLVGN
# Summary of the method: as §1
# ETV6 = ETV6 (Homo sapiens, UniProt P41212 1-452)
# Chain of ETV6 (P41212 whole entry): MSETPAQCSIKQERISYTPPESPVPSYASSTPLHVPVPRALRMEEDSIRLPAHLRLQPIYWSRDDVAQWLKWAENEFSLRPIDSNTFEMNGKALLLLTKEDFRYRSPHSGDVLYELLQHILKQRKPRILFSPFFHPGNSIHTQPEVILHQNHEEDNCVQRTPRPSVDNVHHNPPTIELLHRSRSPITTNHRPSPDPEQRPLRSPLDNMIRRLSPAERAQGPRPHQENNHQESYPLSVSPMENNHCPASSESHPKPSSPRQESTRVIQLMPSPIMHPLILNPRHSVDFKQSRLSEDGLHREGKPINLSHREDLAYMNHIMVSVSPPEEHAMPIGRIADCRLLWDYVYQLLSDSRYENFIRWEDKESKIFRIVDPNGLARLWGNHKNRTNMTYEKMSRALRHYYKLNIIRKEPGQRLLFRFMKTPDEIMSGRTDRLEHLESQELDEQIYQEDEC
# Summary of the method: as §1
# Chain of ETV1 (P50549 whole entry, the tested form may be a part): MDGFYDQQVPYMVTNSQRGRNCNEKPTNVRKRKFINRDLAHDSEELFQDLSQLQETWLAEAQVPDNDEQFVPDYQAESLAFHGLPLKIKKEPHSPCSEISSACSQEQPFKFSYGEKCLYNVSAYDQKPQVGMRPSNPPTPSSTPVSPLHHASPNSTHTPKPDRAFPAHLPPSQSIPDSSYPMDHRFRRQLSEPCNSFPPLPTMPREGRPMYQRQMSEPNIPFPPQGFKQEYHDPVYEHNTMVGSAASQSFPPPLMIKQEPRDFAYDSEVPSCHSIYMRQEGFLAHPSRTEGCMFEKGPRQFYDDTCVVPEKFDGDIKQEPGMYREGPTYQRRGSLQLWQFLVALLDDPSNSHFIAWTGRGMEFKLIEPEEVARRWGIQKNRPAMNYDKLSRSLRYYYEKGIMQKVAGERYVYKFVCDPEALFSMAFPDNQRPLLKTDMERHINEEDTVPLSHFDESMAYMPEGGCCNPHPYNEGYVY
sequence,measurement,setting,value
AACTGC,binding signal,ETV1,"1.36 fold enrichment (6-mer frequency, TF over GST control)"
same,binding signal,ERF,"1.22 fold enrichment (6-mer frequency, TF over GST control)"
same,binding signal,ETV3L,"1.37 fold enrichment (6-mer frequency, TF over GST control)"
same,binding signal,ETS2,"1.3 fold enrichment (6-mer frequency, TF over GST control)"
same,binding signal,SPDEF,"1.28 fold enrichment (6-mer frequency, TF over GST control)"
same,binding signal,ETV7,"1.3 fold enrichment (6-mer frequency, TF over GST control)"
same,binding signal,ELF5,"1.36 fold enrichment (6-mer frequency, TF over GST control)"
same,binding signal,ETV3,"1.39 fold enrichment (6-mer frequency, TF over GST control)"
same,binding signal,ETV6,"1.3 fold enrichment (6-mer frequency, TF over GST control)"
